Source: PubChem BioAssay
The sample as a whole holds a higher share of hits than the screen did.
Pf Dd2 growth: Plasmodium falciparum Dd2 growth inhibition | P. falciparum Dd2 growth, SYBR Green, 72 h | Potency, µM (highest dose often 28.9 µM), actives largely listed as inhibitors | hit rate 4.3% among 120,000 | AID 1347417; active = well fitted inhibition curve with a large enough effect; also: nearly all actives have a fitted effect of over 65% in size
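Infected erythrocytes (Dd2, 0.3% parasitemia, 2.5% hematocrit final) are added to compound in RPMI-1640/Albumax II medium, grown 72 h at 37C in low oxygen, then lysed with saponin/Triton-X containing SYBR Green and read by fluorescence.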
Each line names hits and unclear results; the compound was inactive in the other large screens.

Cc1ccc(C)c(S(=O)(=O)c2nnn3c2nc(N2CCN(C)CC2)c2sccc23)c1	Pf Dd2 growth 8.9µM
CCCN1C(=O)CN(C2CCCCC2)C(=O)C1c1ccc(OC)c(OC)c1 (stereo not drawn)	none
COc1cccc(N2C(=O)NC(=NC3CCCCC3)C23CCCN(CCC(C)C)C3)c1 (stereo not drawn)	Pf Dd2 growth 11µM
COc1ccc(Cl)cc1CN(C)c1cc(C2CC(N)C2)ncn1 (stereo not drawn)	Pf Dd2 growth 10µM
COCc1nc(C2CCCN(C(=O)CC3CCCC3)C2)no1 (stereo not drawn)	none
COC1CN(c2cccc(F)c2)C12CCN(C(=O)CCC1CCCC1)CC2 (stereo not drawn)	none
O=S(=O)(Cc1ccccc1)NCc1cccnc1Oc1ccccc1	none
COCCN1C(=O)c2ccccc2C(C(=O)Nc2ccc3[nH]ccc3c2)C12CCCC2 (stereo not drawn)	Pf Dd2 growth 11µM
COCCc1nn2c(=O)cc(COC(=O)c3ccc(Br)cc3)nc2s1	none
Cn1c(C(=O)NCC2CC2)nc2nc(-c3ccccc3)c(Cl)cc21	none
CN(Cc1nc(COc2ccccc2)no1)CC1(N2CCOCC2)CCCCC1	Pf Dd2 growth 8.9µM
COc1ccccc1CN1CCC(CNC(=O)c2cnn(-c3ccc(Cl)cc3)c2C2CCN(C(=O)OC(C)(C)C)CC2)CC1	Pf Dd2 growth 1.3µM
COc1ccc(-c2nc(C3CC(=O)N(c4ccc(C)cc4)C3)no2)c(C)c1 (stereo not drawn)	none
CC1Oc2ccc(NS(=O)(=O)c3ccc(Cl)cc3)cc2CN(Cc2ccccc2F)C1=O (stereo not drawn)	none
COc1ccc(Cl)cc1C(=O)N1CCc2nc3cc(-c4ccccc4)[nH]n3c(=O)c2C1	none
CCCc1cc(C(=O)N[C@H](c2ccccn2)C2CC(O)C2)cs1 (stereo partly drawn)	none
O=C([C@@H]1C[C@H](F)CN1C(=O)Nc1cccc(Br)c1)N1CCCCC1	none
COC(C(=O)Nc1ccnn1C1CCN(C(=O)C2CCC2)CC1)c1ccccc1 (stereo not drawn)	none
Cc1cccc([C@H]2C[C@@H](O)[C@@H](O)[C@@H]2NS(C)(=O)=O)c1	none
CC(C)(CNc1ccc(-c2nc(C3CC3)no2)cn1)N1CCOCC1	none
Cc1nc2ncnn2c(C)c1CCC(=O)N1CCN(c2ccc(F)cc2)CC1	none
CC(C)c1ccccc1Oc1c(C(F)(F)F)oc2c(CN3CCN(C)CC3)c(O)ccc2c1=O	Pf Dd2 growth 0.32µM
Cc1cc(C)c(CNC(=O)c2cc(-c3ccccc3F)cc3c2OCCN3C)c(=O)[nH]1	Pf Dd2 growth 6.31µM
C=CCOC(=O)Nc1nc2c(s1)C[C@@H]1[C@](C)(CO)[C@H](O)CC[C@@]1(C)[C@@H]2CC(=O)NC(C)C	none
CCOc1ccc(NC(=O)C2CCCN(c3nnc(C)c4c(C)n(-c5ccccc5)nc34)C2)cc1 (stereo not drawn)	none
NC1(C(=O)N2CCOC(CC(c3ccccc3)c3ccccc3)C2)CC1 (stereo not drawn)	Pf Dd2 growth 10µM
COCC1CN(S(=O)(=O)c2cccs2)CC12CCNCC2 (stereo not drawn)	none
C=CCNC(=O)c1c[nH]c2cccnc12	none
COc1ccc(CN2CCc3nc(C(=O)NCc4cccc(F)c4)oc3CC2)cc1	none
Cc1ccc(-c2cc3c(=O)n(CCNC(=O)c4ccc(F)c(F)c4)ccn3n2)cc1C	none
Cc1ccc(-c2cc3c(=O)n(CCNC(=O)c4cc(Cl)ccc4F)ccn3n2)c(C)c1	none
COc1ccc(Nc2ncc(-c3cccnc3)c3c2OCC3)cc1	none
O=C(c1ccc(NCc2ccncc2)cc1)N1CCCC2(CCNCC2)CC1	none
CC(=O)N1CCC(Oc2ccc(Cl)cc2C(=O)N(C)CCN2CCOCC2)CC1	none
COc1cccc(S(=O)(=O)N2CCCCC2c2nc(C3CC3)n[nH]2)c1 (stereo not drawn)	none
Cn1ccnc1C(=O)NCC(=O)N1CCCCCNC(=O)CC1c1ccccc1 (stereo not drawn)	none
O=[S+]1([O-])NCC2(CCN(Cc3cccc4ccccc34)C2)Nc2ccccc21 (stereo not drawn)	Pf Dd2 growth 12.6µM
Cc1nc(-c2cn(C3CCCN(C(=O)c4cccc(N(C)C)c4)C3)nn2)no1 (stereo not drawn)	none
CCOc1ccccc1NC(=O)Cn1c(-c2ccc(Cl)cc2)nc(C)c(CCO)c1=O	none
CCc1noc(-c2cn(C3CCCN(C(=O)c4ccc(C)s4)C3)nn2)n1 (stereo not drawn)	none
O=C1OCCN1C1CCN(Cc2ccccc2)CC1	none
CCn1ccnc1CN1CCC(Oc2ccccc2OC)(C(=O)O)CC1	none
